From PubChem
In the library only some 2.5% were active in any assay of this set; here they are far more common.
PHOSPHO1 inh: inhibitors of human PHOSPHO1 phosphatase. Q8TCT1. recombinant PHOSPHO1, absorbance phosphatase assay. inhibition, % at 13.3 µM. actives 1.1% (n = 290,000). AID 1565; in the data active = inhibition above about 60%
SUMO HTRF inh: SUMOylation inhibition; P63279; HTRF SUMOylation assay, SAE1/SAE2 + UBC9, in vitro; inhibition, % at 35 µM; actives 0.36% (n = 290,000); AID 2006; in the data active = inhibition above about 50%, passing the limit was not always enough; inconclusive = no clear call, values can overlap the other calls
p97 inhibitor: inhibitors of human p97 ATPase; actives 0.42% (n = 220,000); inhibition, % at 8 µM; AID 1481; recombinant p97 ATPase, Kinase-Glo ATP luminescence, 3 h; in the data active = inhibition above about 15%
Target sequence (P55072 whole entry, looked up): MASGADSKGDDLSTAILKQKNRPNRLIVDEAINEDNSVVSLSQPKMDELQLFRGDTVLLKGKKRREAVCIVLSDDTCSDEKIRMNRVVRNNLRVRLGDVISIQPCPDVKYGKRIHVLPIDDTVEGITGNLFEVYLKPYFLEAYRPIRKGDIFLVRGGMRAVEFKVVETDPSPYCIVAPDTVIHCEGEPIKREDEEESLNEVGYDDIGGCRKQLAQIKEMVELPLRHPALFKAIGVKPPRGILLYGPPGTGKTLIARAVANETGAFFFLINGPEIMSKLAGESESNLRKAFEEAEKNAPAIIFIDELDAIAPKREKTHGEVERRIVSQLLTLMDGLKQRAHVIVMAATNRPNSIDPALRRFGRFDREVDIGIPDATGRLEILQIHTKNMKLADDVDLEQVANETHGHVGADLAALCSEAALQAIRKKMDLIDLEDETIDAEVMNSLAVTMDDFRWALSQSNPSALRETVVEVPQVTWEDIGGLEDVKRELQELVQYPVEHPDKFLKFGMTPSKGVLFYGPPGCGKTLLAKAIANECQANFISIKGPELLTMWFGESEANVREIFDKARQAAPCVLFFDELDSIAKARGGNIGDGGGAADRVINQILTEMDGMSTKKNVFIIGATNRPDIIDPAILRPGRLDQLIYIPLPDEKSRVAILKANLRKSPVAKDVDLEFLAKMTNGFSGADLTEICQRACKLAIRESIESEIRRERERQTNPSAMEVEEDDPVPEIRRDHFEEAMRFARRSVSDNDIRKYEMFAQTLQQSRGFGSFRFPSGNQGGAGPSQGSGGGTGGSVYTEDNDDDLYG
PfM18AAP inh-1: blocks P. falciparum M18 aspartyl aminopeptidase; recombinant PfM18AAP, H-Glu-NHMec fluorogenic cleavage; inhibition, % at 7.35 µM; AID 1822; actives 1.2% (n = 290,000);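 active = inhibition above the campaign mean inhibition over all tested compounds plus 3 SD, cut at about 28% in these data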
HDAC3 inh: human HDAC3 inhibition; recombinant HDAC3, fluorogenic peptide/trypsin coupled, fluorescence; inhibition, % at 8.3 µM; actives 0.15% (n = 320,000); in the data active = inhibition above about 26%, passing the limit was not always enough; inconclusive = no clear call, values can overlap the other calls
G6PDH CS: counter-screen for G6PDH assay hits: L. mesenteroides G6PDH inhibition. inhibition, % at 5 µM. actives 0.12% (n = 200,000). Purified L. mesenteroides G6PDH, diaphorase/resazurin coupled fluorescence, 45 min; in the data active = inhibition above about 50%
PfM18AAP inh-2: PfM18AAP inhibition, confirmation. shares compounds with PfM18AAP inh-1. recombinant PfM18AAP, H-Glu-NHMec fluorogenic cleavage. inhibition, % at 7.35 µM. actives 28% (n = 2,400);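 active = mean inhibition over replicate wells above the hit cutoff set for the earlier primary screen, cut at about 29% in these data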
CTSL1 counter: counter-screen for PFM18AAP inhibitors: confirmation of human cathepsin L inhibitors. inhibition, % at 5.96 µM. 2,400 tested, under 10 active. shares compounds with PfM18AAP inh-1. purified cathepsin L1, Z-Leu-Arg-MCA fluorescence;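 active = average inhibition across replicates above the hit cutoff set in the earlier primary screen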
A number is an active result; 0 = inactive; ? = inconclusive; - = no result shown.

SMILES | PHOSPHO1 inh | SUMO HTRF inh | p97 inhibitor | PfM18AAP inh-1 | HDAC3 inh | G6PDH CS | PfM18AAP inh-2 | CTSL1 counter
O=C(Nc1ccccc1)c1cc([N+](=O)[O-])ccc1Cl | 0 | 0 | - | - | 0 | - | - | -
Cc1c(Cl)cccc1NC(=O)Nc1cc(C(C)(C)C)nn1C | 0 | 0 | 0 | 0 | 0 | - | - | -
Cc1ccc(O)c(NC(=O)/C=C/C(=O)O)c1 | 0 | 0 | 0 | 33 | 0 | 0 | 0 | 0
O=C1CCCC(=NCc2ccco2)C1 | 0 | 0 | 0 | 0 | 0 | 0 | - | -
Cc1cc(=O)[nH]c(SCC(=O)c2ccc(O)c(O)c2)n1 | 0 | 0 | - | 68 | 0 | - | 59 | 0
Oc1ccc(/C=N/N(Cc2ccccc2)c2ccccc2)c(O)c1O | 0 | 0 | 0 | 50 | - | 0 | 0 | 0
O=C(O)CCC(=O)Nc1ccc(N2CCCCCC2)cc1 | 0 | 0 | 0 | 44 | 0 | 0 | 0 | 0
Cc1ccc2occ(/C=N/NC(=O)c3ccncc3)c(=O)c2c1 | 0 | 0 | - | 0 | 0 | - | - | -
COC(=O)c1cc(OC)c(OC)cc1N=CC1=C(O)CC(C)(C)CC1=O | 0 | 0 | 0 | 0 | 0 | 0 | - | -
CCOC(=O)c1c(-c2ccc(OC)cc2)csc1/N=C/C1=C(O)CCCC1=O | 0 | 0 | 0 | 37 | - | 0 | 0 | 0
OC(Cn1cnnc1)c1ccccc1 (centres undefined) | 0 | 0 | - | 79 | 0 | - | 76 | 0
Cc1cc(C(=O)NCC(=O)O)c(C)o1 | 0 | 0 | 0 | 0 | 0 | 0 | - | -
COc1ccc(OC)c(NC(=O)NNC(=O)c2cc3occc3[nH]2)c1 | 0 | 0 | - | 56 | 0 | - | 35 | 0
COc1cc2cc(C(c3nnnn3Cc3ccc(F)cc3)N3CCCCCC3)c(=O)[nH]c2cc1OC (centres undefined) | 0 | 0 | 0 | 0 | 0 | 0 | - | -
CC1(C)Cc2c(c(N3CCOCC3)nc3sc(C(=O)Nc4ccccc4)c(N)c23)CO1 | 0 | 0 | - | 37 | 0 | - | 0 | 0
Cc1cc2nc(-c3cccnc3SCC(=O)NCc3ccco3)[nH]c2cc1C | - | - | 0 | 0 | 0 | - | - | -
COCCN1C=C(C(=O)OC)C(c2ccc3c(c2)OCO3)C(C(=O)OC)=C1 | 0 | 0 | 0 | 38 | 0 | 0 | 0 | 0
N#Cc1c(N)sc2c1CCCCCC2 | 80 | 0 | 0 | 43 | 0 | 0 | 0 | 0
COc1ccc(OC)c(Nc2nc(=O)c3cccnc3s2)c1 | 0 | 0 | 0 | 54 | - | 0 | 0 | 0
Cc1cc(C)c2cc(C)c(SCC(=O)NCc3ccco3)nc2c1 | 0 | 0 | 0 | 0 | 0 | 0 | - | -
CN1C(=O)C(C)(C)c2cc(S(=O)(=O)N3CCCC(C(=O)NCc4ccccc4Cl)C3)ccc21 (centres undefined) | 0 | 0 | - | 0 | ? | - | - | -
Cc1cc(C(=O)NCc2cc(C(=O)O)oc2C)c(C)o1 | 0 | 0 | 0 | 0 | 0 | 0 | - | -
CC(=O)Nc1ccc(C=NNc2ccc(S(=O)(=O)Nc3ccccc3C(=O)O)cc2[N+](=O)[O-])cc1 | - | - | - | - | 0 | - | - | -
C(=C\c1ccco1)/C=N/n1cnnc1 | 0 | 0 | 0 | 58 | 0 | 0 | 0 | 0
S=c1[nH]c(-c2ccccc2)cn1/N=C/c1cccs1 | 0 | 0 | 0 | 47 | 0 | - | 39 | 0
SMILES | PHOSPHO1 inh | SUMO HTRF inh | p97 inhibitor | PfM18AAP inh-1 | HDAC3 inh | G6PDH CS | PfM18AAP inh-2 | CTSL1 counter
Cc1ccc2oc(=O)c(/C=C(\O)c3ccco3)nc2c1 | 0 | 0 | 0 | 50 | 0 | - | 0 | 0
O=C(c1ccc(F)cc1)N1CCC(C(=O)N2CCN(c3ncccn3)CC2)CC1 | - | - | - | - | 0 | - | - | -
NS(=O)(=O)c1ccc(NC(=S)N2CCN(c3ccccc3Cl)CC2)cc1 | 0 | 0 | 0 | 0 | 0 | 0 | - | -
CCOC(=O)c1ccc(NC(=O)Nn2cnnc2)cc1 | 0 | 0 | - | 72 | 0 | - | 64 | 0
Cc1ccc(NCc2ccc(C)s2)cc1 | - | 0 | - | 0 | 0 | - | - | -
Cn1c(/C=N/Nc2nc3ccccc3[nH]2)nc2ccccc21 | 0 | 0 | 0 | 0 | 0 | 0 | - | -
CCN(CC)c1ccc2c(c1)OC(N)=C(C#N)C2c1cccnc1 (centres undefined) | 0 | 0 | 0 | 45 | 0 | 0 | 0 | 0
OCCN1CCN(C2CCC(c3ccc(F)cc3)c3ccc(F)cc32)CC1 (centres undefined) | - | - | - | - | 0 | - | - | -
CC(=O)N1CCOc2ccc(S(=O)(=O)NCC3CCC(C(=O)Nc4ncccc4C)CC3)cc21 (centres undefined) | 0 | 0 | - | 0 | 0 | - | - | -
COc1ccc(NC(=O)c2cccn(CC=C(C)C)c2=O)cc1 | 0 | 0 | 0 | 0 | 0 | 0 | - | -
CCN1/C(=C2\C(=O)N(C)C(=S)N2C)C=Cc2cc(C)ccc21 | 0 | 0 | 0 | 34 | 0 | 0 | 0 | 0
COc1ccc(CNc2n[nH]c(NCc3ccc(OC)c(OC)c3)n2)cc1OC | 0 | 0 | 0 | 47 | 0 | 0 | 0 | 0
Cc1cc(C)nc(SCC(=O)c2ccc(O)c(O)c2)n1 | 0 | 0 | - | 50 | 0 | - | 0 | 0
C/C(=N\NC(=O)c1cc(O)ccc1O)c1cccc(NC(=O)c2ccc(Cl)cc2)c1 | 0 | 0 | - | 36 | 0 | - | 0 | 0
Fc1ccccc1/C=N/n1cc(-c2ccccc2)[nH]c1=S | 0 | 0 | 0 | 46 | 0 | - | 41 | 0
O=C(CSc1nc2ccccc2c(=O)[nH]1)c1ccc(O)c(O)c1 | 0 | 0 | 0 | 65 | 0 | 0 | 68 | 0
Cc1nnc(N/N=C/c2cc([N+](=O)[O-])c(N3CCC(C)CC3)cc2N2CCC(C)CC2)n1N | 0 | 0 | 0 | 50 | 0 | 0 | 0 | 0
O=C(O)Cn1c2ccccc2c2n[nH]c(=S)nc21 | 0 | 0 | - | 47 | 0 | - | 31 | 0
O=C1NC(c2ccccc2Cl)=N/C1=C/c1ccco1 | 0 | 0 | 0 | 0 | 0 | - | - | -
COc1ccccc1NC(=O)Cc1cccs1 | 0 | 0 | 0 | 0 | 0 | 0 | - | -
O=C(Nc1ccc(NC(=S)NC(=O)c2ccco2)cc1)c1ccccc1 | 0 | 0 | - | 0 | 0 | - | - | -
O=C(CN1C(=O)/C(=C2/SC(=S)N(CCS(=O)(=O)O)C2=O)c2ccccc21)Nc1cccc(Br)c1 | - | - | - | - | 0 | - | - | -
O=C(Nc1ccc(F)cc1)Nn1cnnc1 | 0 | 0 | - | 58 | 0 | - | 46 | 0
CC(=O)C1=C(C)NC(SCC(=O)c2ccc(Cl)cc2)=C(C#N)C1c1ccco1 (centres undefined) | 0 | 0 | 0 | 0 | 0 | 0 | - | -
COCCCN1C(=O)/C(=C\c2ccc3c(c2)OCO3)C(C(=O)OC)=C1C | 0 | 0 | 0 | 52 | 0 | 0 | 0 | 0
SMILES | PHOSPHO1 inh | SUMO HTRF inh | p97 inhibitor | PfM18AAP inh-1 | HDAC3 inh | G6PDH CS | PfM18AAP inh-2 | CTSL1 counter
COc1ccccc1NS(=O)(=O)c1ccc(NC(C)=O)cc1 | 0 | 0 | 0 | 68 | 0 | 0 | 0 | 0
O=C(NNC(=O)c1ccccc1OCc1ccccc1Cl)c1csc(N2CCOCC2)n1 | 0 | 0 | - | 0 | 0 | - | - | -
Cc1ccc(C2/C(=C(/O)c3cnn(-c4ccccc4)c3C)C(=O)C(=O)N2CCCN2CCOCC2)o1 (centres undefined) | 0 | 0 | 0 | 0 | 0 | - | - | -
O=C(Nc1cc(Cl)ccc1Cl)Nn1cnnc1 | 0 | 0 | - | 87 | 0 | - | 89 | 0
COc1ccc(C)cc1NC(=O)NNC(=O)c1ccoc1C | 0 | 0 | - | 47 | 0 | - | 0 | 0
O=c1nc(N/N=C/c2c[nH]c3ccccc23)cn[nH]1 | 0 | 0 | 0 | 40 | 0 | - | 0 | 0
COCc1cc(C)nc(SCC(=O)c2ccc(O)c(O)c2)c1C#N | 0 | 0 | 0 | 62 | 0 | 0 | 39 | 0
